# ELG1 genotoxic = qHTS screen for small molecules that induce genotoxicity in human embryonic kidney (HEK293T) cells expressing luciferase-tagged ELG1; AID 504466, 2011; HEK293T ELG1-luciferase reporter, luminescence, 16 h; hit rate 1.3% among 330,000; Potency, µM (top dose mostly 46 µM), for the others: top-dose activity change, positive = activation, hits mostly activators; also: % of control where 0% means no effect; nearly all actives have a fitted effect of over 60% in size
#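 HEK293T cells expressing luciferase-tagged ELG1 were exposed to compound or DMSO vehicle for 16 hr at 37 °C and 5% CO2. Luciferase activity was then measured with ONE-Glo after 30 min at room temperature.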
# FLuc counter = qHTS profiling assay for firefly luciferase inhibitor/activator using purifed enzyme and Km concentrations of substrates (counterscreen for miR-21 project); Luciferin 4-monooxygenase (Photinus pyralis), P08659; purified FLuc, Km substrates, luminescence inhibition; Potency, µM (top dose mostly 57.5 µM), without a hit: at the top dose activity change, negative = inhibition, hits mostly inhibitors; hit rate 6.9% among 360,000;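 also: plate controls were vehicle for no effect and reference inhibitor for full effect; nearly all actives have a fitted effect of over 55% in size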
# Target sequence (P08659 whole entry, looked up): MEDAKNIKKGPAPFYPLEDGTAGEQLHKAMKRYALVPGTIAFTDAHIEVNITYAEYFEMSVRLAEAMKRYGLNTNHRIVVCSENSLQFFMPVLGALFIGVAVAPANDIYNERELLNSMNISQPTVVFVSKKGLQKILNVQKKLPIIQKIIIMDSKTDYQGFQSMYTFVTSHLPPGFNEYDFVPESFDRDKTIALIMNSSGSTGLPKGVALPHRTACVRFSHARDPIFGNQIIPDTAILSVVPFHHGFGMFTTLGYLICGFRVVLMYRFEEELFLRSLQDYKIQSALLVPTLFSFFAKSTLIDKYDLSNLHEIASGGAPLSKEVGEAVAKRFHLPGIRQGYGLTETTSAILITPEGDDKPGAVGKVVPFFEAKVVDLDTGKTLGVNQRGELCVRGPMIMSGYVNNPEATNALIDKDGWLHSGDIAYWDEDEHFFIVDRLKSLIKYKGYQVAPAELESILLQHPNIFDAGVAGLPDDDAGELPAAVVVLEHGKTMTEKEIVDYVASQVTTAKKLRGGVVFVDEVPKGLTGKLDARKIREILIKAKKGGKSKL
#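 Biochemical qHTS of compounds, final roughly 60 µM downward over six points, against 10 nM purified firefly luciferase using Km concentrations of substrates (10 uM D-luciferin, 10 uM ATP) in Tris acetate pH 7.5 buffer; luminescence output.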
# ELG1 repair inh = qHTS screen for small molecules that inhibit ELG1-dependent DNA repair in human embryonic kidney (HEK293T) cells expressing luciferase-tagged ELG1; HEK293T ELG1-luciferase reporter, luminescence, 16 h; DNA damage induced by 5-fluorouridine; Potency, µM (titrated, usually from 46.1 µM), without a hit: at the top dose activity change, negative = inhibition, hits mostly inhibitors; hit rate 2.3% among 330,000; AID 504467, 2011; also: % is scaled to controls: 0 for no effect and ±100 for the full control effect; nearly all actives have a fitted effect of over 55% in size
#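 Quantitative HTS, concentration-response format. 2,000 cells/well co-treated with 5-fluorouridine and compound, 16 hr in 5% CO2 at 37 °C; ONE-Glo luminescence read after 30 min.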
# NPC1 prom act = qHTS Assay for NPC1 Promoter Activators. Huh7 NPC1 promoter luciferase reporter, 24 h. Potency, µM (titrated, usually from 9.22 µM), inactives show top-dose activation, actives largely listed as activators. hit rate 2.4% among 320,000. AID 485313, 2010; also: % of control where 0% means no effect; nearly all actives have a fitted effect of over 60% in size
#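 NPC1 promoter–luciferase Huh7 cells; 24 h compound; luminescence.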
# Rab9 promoter act = qHTS Assay for Rab9 Promoter Activators; Huh7 Rab9 promoter-luciferase reporter, luminescence, 24 h; Potency, µM (titrated, usually from 9.22 µM), without a hit: top-dose activation, negative = inhibition, hits mostly activators; hit rate 2.8% among 320,000; AID 485297, 2010; also: % of control where 0% means no effect; nearly all actives have a fitted effect of over 60% in size
#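 Luciferase signal after 10 min detection reagent at ambient indicates Rab9 promoter upregulation; stably transfected Huh7 cells were treated 24 h with compound in DMSO at 37 °C, 5% CO2.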
# SMN2 splice up = qHTS Assay for Enhancers of SMN2 Splice Variant Expression. AID 1458, 2008. hit rate 2.8% among 210,000. HEK293 SMN2-luciferase splicing reporter, luminescence, 30-36 h. Potency, µM (top dose mostly 46.1 µM), for inactives: at the highest dose activity change, positive = activation, usual class: activators; also: % of control where 0% means no effect; nearly all actives have a fitted effect of over 55% in size
#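 HEK293 cells carry an SMN2 […]–luciferase reporter in which exon 7 inclusion puts luciferase in frame. Cells were plated 10-12 h before compound addition, then incubated 30-36 h at 37C. ONE-Glo luminescence was read; sodium butyrate at 4.5 mM final served as control.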
# * marks the source's active call; other numbers are inactive results; ? = inconclusive; / = no result given; [ ] = another dose, or the depositor's remark. The list is not random: actives were taken first. Their share in the collection is about 9.2%. Calls follow the shape of the dose curve; as a rule, active = well fitted curve in the direction sought with a large enough effect; inconclusive = small, poorly fitted or top-dose-only effect, or another doubt; inactive = no such curve, though single readings can be large; an effect the other way counts as inactive or inconclusive. Potency is read from the fitted curve at half-maximal effect.
SMILES,ELG1 genotoxic,FLuc counter,ELG1 repair inh,NPC1 prom act,Rab9 promoter act,SMN2 splice up
Cc1cc(NS(=O)(=O)c2ccc3nc(-c4ccccc4)[nH]c3c2)ccc1Br,/,?,/,/,/,-7%
COc1cc(CNc2ccc(N3CCCC3)cc2)cc(Cl)c1OC,3%,9.5µM*,13%,1%,14%,-37%
Cc1cccc(-c2nnc(SCC(=O)N3CCCCC3)o2)c1,/,?,/,/,/,4.5µM*
Cn1cccc1C(=O)NCCc1ccccc1,2.3µM*,4.8µM*,?,0.4µM*,0.5µM*,/
Cc1ccc(C(=O)CCC(=O)NC2CCCC(C)C2C)cc1 (stereo not drawn),-2%,3%,15%,0%,-23%,/
Cc1ccc(CNC(=O)c2cc(C3CC3)nc3c2c(C)nn3-c2cccc(Cl)c2C)cc1,/,0%,/,/,/,/
Cc1ccnn1CCC(=O)N1CCCC(Nc2ccc(F)c(F)c2)C1 (stereo not drawn),-2%,-1%,7%,-4%,-3%,/
C/C(=N\NC(=O)C1CC1)c1ccc2c(c1)OCCO2,15%,-12%,?,9%,-32%,54%
CCC(Sc1ncccc1C(=O)Oc1ccccc1Cl)C(=O)Nc1ccccc1OC (stereo not drawn),/,1%,/,/,/,/
S=C(NCCCc1ccccc1)NC1CCCCC1,5%,-19%,?,18%,21%,/
COC(=O)COc1cc2ccccc2cc1C(=O)Nc1ccccc1,3%,9.5µM*,-8%,0%,-1%,-31%
Cc1ccc(OCC(=O)Nc2ccc(-c3nc4ccccc4o3)cc2)c(C)c1,/,-1%,/,/,/,?
Cc1ccc(NC(=O)N/C=C/c2ccc(Cl)cc2)cc1,-2%,-7%,27%,?,/,-18%
CCc1ccc(CNc2ccc3c(c2)ncn3CC)cc1,?,11µM*,?,2.5µM*,2.5µM*,/
Cc1cccc(N(C)C(=O)C(Cc2ccccc2)NS(=O)(=O)c2cccc3nsnc23)c1 (stereo not drawn),/,-10%,/,/,/,-16%
CC(=O)CCc1ccc(OCCCOc2cccc3cccnc23)cc1,3%,21µM*,-15%,5%,0%,/
COc1cccc(CC(CC(=O)O)C(=O)Nc2cc(C)ccc2C)c1 (stereo not drawn),3%,-2%,3%,-3%,0%,/
CCc1ccc(N=C2NC(=O)CC(C(=O)Nc3ccc(OC)cc3)S2)cc1 (stereo not drawn),/,-2%,/,/,/,-3%
CCOc1cc(CNCc2ccccc2)ccc1OCc1ccc(Cl)cc1,-6%,1%,?,-12%,-1%[1.84 µM],/
COc1cccc(-c2cc(C(F)(F)F)n3nc(C(=O)N4CCCCC4c4cccnc4)cc3n2)c1 (stereo not drawn),-13%,15µM*,21µM*,-8%,-10%,-49%
Cc1ccc(NC(=O)CCC(=O)N/N=C/c2ccc(O)cc2)cc1,2%,-15%,?,-1%,2%,/
Cc1ccc2[nH]c(-c3cccc(F)c3)cc(=O)c2c1,15µM*,13µM*,?,-5%,-11%,-2%
Cc1ccc(NC(=O)CCc2c(C)nn(-c3ccc(N4CCOCC4)nn3)c2C)cc1C,6%,?,-1%,5%,0%,/
CC1=CC(=O)O[C@@H]1[C@@]1(C)C[C@H]2OC(=O)C[C@H]3[C@@H](C)C(=O)C(O)=C1[C@@]23CO,-48%,-6%,18µM*,-18%,-13%,/
CSc1ccc(CNC(=O)Cc2ccc(NC(=O)C3=C(C)OCCS3)cc2)cc1,13µM*,1.3µM*,?,-1%,?,/
SMILES,ELG1 genotoxic,FLuc counter,ELG1 repair inh,NPC1 prom act,Rab9 promoter act,SMN2 splice up
Cc1nc2cc(NC(=O)N3c4ccccc4CC3C)ccc2n1C (stereo not drawn),?,1.7µM*,?,0.5µM*,0.45µM*,2.8µM*
COc1cn(CC(=O)Nc2c(C)cc(C)cc2C)c(CN2CCCCC2)cc1=O,/,2%,/,/,/,/
COc1ccc(-n2nc3cc(C)c(NC(C)=O)cc3n2)cc1,?,0.6µM*,?,0.32µM*,0.32µM*,1.6µM*
CN(C)S(=O)(=O)c1cccc(NC(=O)c2ccc3c(c2)OCCO3)c1,0%,9.5µM*,?,3.2µM*,?,/
O=C(N/N=C\c1ccc2c(c1)OCO2)c1ccc(Cn2cc(Br)c([N+](=O)[O-])n2)o1,3%,6µM*,-3%,3%,2%,/
Cc1ccccc1NC(=O)Cn1cnc2c(oc3nc4c(cc32)CCCC4)c1=O,6%,-14%,16%,1%,10%,/
Cc1ccc(O)c(-c2cc(C(=O)Nc3ccc(S(=O)(=O)N4CC(C)OC(C)C4)cc3)[nH]n2)c1 (stereo not drawn),-8%,0%,8.2µM*,-4%,-15%,-83%
COc1ccc(N(CC(=O)Nc2cccc(N(C)S(C)(=O)=O)c2)S(=O)(=O)c2ccc(F)cc2)cc1,-7%,-2%,13µM*,1%,-5%,/
COc1cc(N=Nc2cccc(S(N)(=O)=O)c2)c2ccccc2c1N,?,19µM*,?,10%,-3%,?
CCN1CCN(Cc2ccc(NC(=O)c3ccc(C)c(NC(=O)c4nccnc4N)c3)cc2C(F)(F)F)CC1,-9%,?,?,-5%,-13%,/
O=C(O)c1ccc(N2C(=O)/C(=C/C=C/c3ccccc3)SC2=S)cc1,0%,?,-5%,-4%,1%,-14%
CCOC(=O)COc1ccc(CC)cc1C(=O)c1ccn2nc(-c3ccc(Cl)cc3)cc2n1,/,0%,/,/,/,18%
NS(=O)(=O)c1ccc(CNC(=O)c2cc(-c3ccccc3)nc3ccccc23)cc1,-7%,?,-7%,-4%,-1%,/
C/C(=N/OC(=O)C1CC1c1ccccc1)c1ccccc1 (stereo not drawn),?,19µM*,-2%,-1%,0%,-35%
CCOC(=O)c1sc2nc(C)cc(-c3ccccc3)c2c1N,2%,1%,-7%,-6%,-17%,-18%
Cc1nc2ccccn2c1C(=O)/C=C/c1ccc(F)cc1,6%,3µM*,?,2.8µM*,?,-39%
COc1ccc(C(=O)CC(=O)c2ccc(C(C)(C)C)cc2)cc1,/,/,/,/,/,-11%
CN(C(=O)C1CCOC1)c1nnc(-c2ccncc2)s1 (stereo not drawn),-9%,-4%,-10%,-1%,-7%,?
CC(C)COc1ccc(C(=O)N2CCN(CCc3ccccn3)CC2)cc1,/,2%,/,/,/,/
CCOc1cc2sc(N3CCC(C(=O)Nc4ccc(C(C)C)cc4)CC3)nc2cc1Br,/,21µM*,/,/,/,14µM*
